# Assay results: PubChem BioAssay (EPA / NIEHS)
# The source made the active and inactive calls. How the source made its calls: active means hit-call score of the fitted dose curve at least 0.9, where 1 is the maximum; inactive means score below 0.9.
# Assay: ATG_SREBP_CIS: Attagene CIS-FACTORIAL HepG2 Assay for human Sterol Regulatory Element Binding (SREBP) (AID 2282962)
# Conditions: HepG2 Attagene cis-factorial SREBP reporter, mRNA; actives raise or lower the signal
# Experimental: ATG_CIS is a cell-based, multiplexed-readout assay that uses HepG2, a human liver cell line, with measurements taken at 24 hours after chemical dosing in a 24-well plate.ATG_SREBP_CIS is one of 52 assay component(s) measured or calculated from the ATG_CIS assay. It is designed to make measurements of mRNA induction, a form of inducible reporter, as detected with fluorescence intensity signals by Reverse transcription polymerase chain reaction (RT-PCR) and Capillary electrophoresis technology.Data from the assay component ATG_SREBP_CIS was analyzed into 1 assay endpoint. This assay endpoint, ATG_SREBP_CIS, was analyzed with bidirectional fitting relative to DMSO as the negative control and baseline of activity. Using a type of inducible reporter, measures of mRNA for gain or loss-of-signal activity can be used to understand the reporter gene at the transcription factor-level as they relate to the gene SREBF1. Furthermore, this assay endpoint can be referred to as a primary readout, because this assay has produced multiple assay endpoints where this one serves a reporter gene function. To generalize the intended target to other relatable targets, this assay endpoint is annotated to the dna binding intended target family, where the subfamily is basic helix-loop-helix leucine zipper.
# Human liver HepG2 cells are transiently transfected with multiple reporter transcription units (MRTUs) in 6-well plates using FuGene 6 reagent (Roche; 3 ml FuGene/1 mg DNA). The MRTU constructs are regulated by a cis-regulating element (promoter). […] A major difference between the CIS and TRANS system is that in CIS activities of endogenous TFs are measured, whereas the TRANS assay evaluates changes in activities of exogenous, chimeric NR-Gal4 proteins. […] At the end of 24 hour incubation, total RNA was isolated using TriZol reagent (Invitrogen). The isolated RNA is then reverse-transcribed using oligo(dT) primer and Mo-MLV reverse transcriptase (Invitrogen) with DNAse I (Ambion) treatment for 30 min. The one-tenth of the produced cDNA was amplified by PCR using Taq DNA polymerase (Invitrogen) and two reporter sequence-specific primers. The PCR products were fluorescently labeled by primer extension with 6-arboxyfluorescein (6-FAM) 5'-labeled reporter sequence-specific primer (2 min at 95 C, 20 s at 68 C and 10 min at 72 C) and these products were digested with 5U of HpaI (New England Biolabs) for 2h at 37 C. The fragments were purified using Qiaquick PCR columns (Qiagen), analyzed on an ABI 3130xL genetic analyzer (Applied Biosystems) with peak positions identified by using a set of X-rhodamine (ROX)-labeled MapMarker1000 molecular weight standards (BioVentures). The raw capillary electrophoresis data was processed using Attagraph software (Attagene).
SMILES,outcome,AC50
O=C1CCCN1CCO,inactive,
Cc1cc(O)c(Cl)c(C)c1Cl,inactive,
C=C(C)c1cccc(C(C)(C)N=C=O)c1,inactive,
C[C@]12C=CC(=O)C=C1CC[C@@H]1[C@@H]2[C@@H](O)C[C@@]2(C)[C@H]1CC[C@]2(O)C(=O)CO,inactive,
CCCCCC/C=C/C=O,inactive,
O=c1cc(-c2ccccc2)oc2ccccc12,inactive,
CCOC(=O)CC,inactive,
CCOC(=O)N1CCC(=C2c3ccc(Cl)cc3CCc3cccnc32)CC1,inactive,
O=C(O)CCCCCCCCCC(=O)O,inactive,
COc1ccc(C(Cl)=C(c2ccc(OC)cc2)c2ccc(OC)cc2)cc1,inactive,
C=CC(C)(C)C,inactive,
O=C1c2ccccc2C(=O)C1c1nc2ccccc2c(Br)c1O,inactive,
Cc1cc(C)c(C)c(O)c1,inactive,
CCCCCCCC(C)=O,inactive,
Cc1cccc(C(=O)O)c1,inactive,
COCc1c(C(C)C)nc(C(C)C)c(/C=C/[C@@H](O)C[C@@H](O)CC(=O)O)c1-c1ccc(F)cc1,inactive,
O=C(C(Cl)Cl)N1CCOC12CCCCC2,inactive,
CCC(C)C=O (stereo not given),inactive,
CC(C)c1ccc(C=O)cc1,inactive,
CC1=CC[C@H]2C[C@@H]1C2(C)C,inactive,

SMILES,outcome,AC50
C=C(C)C(=O)OCCO,inactive,
CC(=O)OCc1ccco1,inactive,
CC(=O)c1ccc[nH]1,inactive,
O=P(O)(O)Oc1ccccc1,inactive,
O=c1cc[nH]c(=S)[nH]1,inactive,
CCCCC/C=C\C/C=C\CCCCCCCC(=O)OC,inactive,
CC1(C)S[C@@H]2[C@H](NC(=O)COc3ccccc3)C(=O)N2[C@H]1C(=O)O,inactive,
O=c1c2ccccc2nnn1CCl,inactive,
C=C(C)[C@@H]1CCC2=CCC[C@@H](C)[C@]2(C)C1,inactive,
CC(CC=O)CCCC(C)(C)O (stereo not given),inactive,
CCCCCCCCCCCCCCCC[N+](C)(C)CC,inactive,
O=S(=O)(O)c1cc(S(=O)(=O)O)c2ccc3c(S(=O)(=O)O)cc(S(=O)(=O)O)c4ccc1c2c43,inactive,
CC(=O)NS(=O)(=O)c1ccc(N)cc1,inactive,
C[Si](C)(CCCN)O[Si](C)(C)CCCN,,54.5 µM (active)
NNC(=O)c1cccc(C(=O)NN)c1,inactive,
C=C(C)C(=O)OCC(C)C,inactive,
O=C1C=CC(=O)O1,inactive,
CCCCC(CC)CCC(CC(C)C)OS(=O)(=O)O (stereo not given),inactive,
N=c1ccn2c(n1)O[C@H]1[C@H](O)[C@@H](CO)O[C@H]12,inactive,
CCC(CO)CO,inactive,
